Assay outcomes deposited in PubChem by National Center for Advancing Translational Sciences (NCATS).
The list is not random: actives were taken first. Their share in the collection is about 7.6%.
KB-3-1 cytotox = kills parental KB-3-1 adenocarcinoma cells | KB-3-1 viability, CellTiter-Glo ATP luminescence, 72 h | 400,000 compounds, 1.4% hits | AID 1347075 | Potency, µM (series often up to 46.1 µM), actives largely listed as cytotoxic; further: nearly all actives have a fitted effect of over 60% in size
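Multi-concentration cytotoxicity screen in KB-3-1 cells grown in DMEM lacking phenol red with 10% FBS. After 72 h at 37 °C with compound, ATP-dependent luminescence was recorded.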
KB-V1 MDR tox = kills drug-selected multidrug resistant KB-V1 cells. AID 1347076. 400,000 compounds, 3.4% hits. KB-V1 MDR cells viability, CellTiter-Glo, 72 h. Potency, µM (highest dose often 46.1 µM), usual class: cytotoxic; further: nearly all actives have a fitted effect of over 60% in size
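Compound-treated KB-V1 multidrug-resistant cells, 72 h, 37 degrees C; viability by CellTiter-Glo. Fitted qHTS curves give the values.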
hERG WT inh = blocks the wildtype human KCNH2 potassium channel; U2OS, BacMam KCNH2, thallium flux FluxOr; stronger effect = lower value; AID 720551; activity change, % at 1.84 µM; 340,000 compounds, 0.37% hits; Q12809;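 active means maximum activity change below -70%; inconclusive means maximum activity change between -70% and -50%; inactive means maximum activity change above -50%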
Target sequence (Q12809 whole entry, looked up): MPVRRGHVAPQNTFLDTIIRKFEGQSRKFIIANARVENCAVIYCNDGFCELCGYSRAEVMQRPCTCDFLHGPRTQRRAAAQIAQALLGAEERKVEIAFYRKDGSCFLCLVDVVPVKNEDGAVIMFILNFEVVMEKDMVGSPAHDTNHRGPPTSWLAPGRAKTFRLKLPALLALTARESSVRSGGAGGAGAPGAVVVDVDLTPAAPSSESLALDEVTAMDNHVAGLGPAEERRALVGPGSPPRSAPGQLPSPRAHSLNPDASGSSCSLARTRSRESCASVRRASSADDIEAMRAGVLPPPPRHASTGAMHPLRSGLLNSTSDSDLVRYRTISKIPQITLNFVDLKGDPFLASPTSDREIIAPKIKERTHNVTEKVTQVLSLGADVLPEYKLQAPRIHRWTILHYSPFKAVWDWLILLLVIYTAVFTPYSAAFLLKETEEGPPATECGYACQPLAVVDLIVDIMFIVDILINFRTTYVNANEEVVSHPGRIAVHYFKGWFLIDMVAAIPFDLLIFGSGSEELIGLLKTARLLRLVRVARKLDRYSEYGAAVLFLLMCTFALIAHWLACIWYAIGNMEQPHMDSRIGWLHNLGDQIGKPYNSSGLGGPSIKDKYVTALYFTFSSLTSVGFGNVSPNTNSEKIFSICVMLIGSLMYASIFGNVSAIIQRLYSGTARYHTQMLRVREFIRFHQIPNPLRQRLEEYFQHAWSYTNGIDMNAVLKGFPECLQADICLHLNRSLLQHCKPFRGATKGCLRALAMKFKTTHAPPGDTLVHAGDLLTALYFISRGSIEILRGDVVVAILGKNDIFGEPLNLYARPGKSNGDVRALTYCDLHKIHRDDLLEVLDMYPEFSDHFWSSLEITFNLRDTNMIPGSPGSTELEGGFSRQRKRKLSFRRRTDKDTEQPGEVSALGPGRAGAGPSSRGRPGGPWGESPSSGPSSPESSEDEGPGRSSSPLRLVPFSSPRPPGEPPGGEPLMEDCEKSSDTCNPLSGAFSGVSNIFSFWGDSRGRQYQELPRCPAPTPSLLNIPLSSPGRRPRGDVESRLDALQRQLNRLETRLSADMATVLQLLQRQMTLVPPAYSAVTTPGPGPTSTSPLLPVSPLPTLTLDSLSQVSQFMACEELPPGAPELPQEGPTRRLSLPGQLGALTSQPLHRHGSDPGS
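U2OS cells transduced with wild-type KCNH2 virus are loaded with FluxOr dye for 45 min, and thallium flux is measured in kinetic reads before and after stimulation buffer. Rate constants are normalized to DMSO controls.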
SW480 rereplic = induces DNA re-replication in SW480 colon adenocarcinoma cells | SW480 DNA re-replication, Hoechst DNA content imaging, 48 h | 340,000 compounds, 1.8% hits | AID 624297 | Potency, µM (titrated, usually from 46.1 µM), most hits filed as activators; further: nearly all actives have a fitted effect of over 55% in size
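Per well, 250 cells were exposed to pinned compound for 48 hr. Nuclear DNA was visualised with Hoechst (40 min, 37 C) and total object intensity recorded by fluorescence scanning.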
KCNH2 3.1 block = inhibitors of human KCNH2 3.1 potassium channel isoform; U2OS KCNH2 3.1, thallium flux FluxOr; stronger effect = lower value; activity change, % (tested at about 1.8 µM); AID 720553; 340,000 compounds, 0.95% hits;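 active means maximum activity change below -70%; inconclusive means maximum activity change from -70% to -50%; inactive means maximum activity change above -50%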;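 further: thallium influx rate constant from kinetic fluorescence after stimulation buffer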
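Normalized rate constant (relative to positive and negative DMSO controls) derived from a 2 min kinetic fluorescence read after stimulation; U2OS cells expressing the 3.1 isoform via virus at 1.77 x 10^8 /mL.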
MCF10A rerep = DNA re-replication induction in MCF 10a cells; MCF 10A DNA re-replication, Hoechst nuclear intensity, 48 h; Potency, µM (series often up to 46.1 µM), hits mostly activators; 350,000 compounds, 2.9% hits; AID 624296; further: nearly all actives have a fitted effect of over 50% in size
A number is an active result; – = inactive; ? = inconclusive; · = no result given; ! = a repeat was not active; [ ] = remark or other dose. Unless noted, the call rests on the fitted dose curve; in most records, active means well fitted curve in the direction sought with a large enough effect; inconclusive means small, poorly fitted or top-dose-only effect, or another doubt; inactive means no such curve, though single readings can be large; an effect the other way counts as inactive or inconclusive.

SMILES	KB-3-1 cytotox	KB-V1 MDR tox	hERG WT inh	SW480 rereplic	KCNH2 3.1 block	MCF10A rerep
COc1ccccc1C(=O)NCCC(=O)NCCOc1ccccc1	–	–	–	–	–	–
O=C(CCNS(=O)(=O)c1ccccc1)OCC(=O)c1ccc(Cl)cc1	–	?	–	–	–	–
C/C(=N\Nc1nc2ccccc2[nH]1)c1ccc(Cl)s1	?	21µM	–	–	–	?
OC(COC(c1ccc(F)cc1)c1ccc(F)cc1)CN1CCc2ccccc2C1 (stereo not drawn)	–	16µM	–	?	-110	?
O=C(NC1CCCC1)C(c1ccc(Cl)cc1)N(Cc1ccc(F)cc1)C(=O)CCl (stereo not drawn)	–	–	–	?	–	–
COc1cc(CN(C2CCCCC2C)S(=O)(=O)c2ccc(S(=O)(=O)NC3CC3)cc2)cc(OC)c1OC (stereo not drawn)	?	–	–	–	–	–
O=C(COc1cccc(NC(=O)c2cccs2)c1)c1ccc(F)cc1	–	7.3µM	–	–	–	?
COc1ccccc1Cc1c(-c2cccc(Cl)c2)nc2c(C)cc(Br)cn12	–	–	·	·	·	·
CN1CCN(c2ccccc2NC(=O)c2ccc(-c3ccc(Br)cc3)o2)CC1	?	?	–	8.2µM	–	4.1µM
CCCCn1c(NC(=O)c2ccccc2Cl)c(C#N)c2nc3ccccc3nc21	?	?	–	16µM	–	2.6µM
CCCCOCCCNC(=S)Nc1ccc(S(=O)(=O)N2CCOCC2)cc1	?	18.4µM	–	–	–	–
Cc1ccc(Cl)cc1N1CCN(CCCNC(=O)C2COc3ccccc3C2)CC1 (stereo not drawn)	21µM	–	·	·	·	·
O=C(NCCN1CCOCC1)Nc1ccc(F)cc1	–	–	–	–	–	–
CN(C)S(=O)(=O)N(CC(=O)Nc1ccc(F)c(F)c1)c1ccccc1	–	21µM	–	–	–	–
CCn1c(=O)c2cc(C(=O)N(C)CC(OC)OC)sc2c2ccccc21	–	–	·	–	–	–
Cc1cccc(C(=O)Nc2nnc(S(=O)(=O)N(C)Cc3ccco3)s2)c1	–	–	–	–	–	–
COc1ccc(C2c3[nH]c4ccccc4c3CCN2Cc2cccn2-c2ncccn2)cc1C (stereo not drawn)	?	?	?	?	-79	–[9.22 µM]
CSc1nc2ncc3c(n2n1)CC1c2ccccc2CCN1C3=O (stereo not drawn)	–	–	–	–	–	–
CCOc1ccc2nc(N3C(=O)C(O)=C(C(=O)c4ccco4)C3c3ccco3)sc2c1 (stereo not drawn)	–	?	–	–	–	–
Cc1cc(C)cc(CC(Cc2nc3ccccc3[nH]2)c2nc3ccccc3[nH]2)c1 (stereo not drawn)	16µM	–	–	–[9.22 µM]	–	?
O=C(NCc1cccc(Br)c1)c1cccn1-c1nnc(N2CCCCC2)s1	–	–	·	·	·	·
CC(C)(C)NC(=O)c1ccnc(C(C)(C)C)c1	–	–	–	–	–	–
CCCn1c(N)c(C(=O)CN2CCN(S(=O)(=O)c3cccc(Cl)c3)CC2)c(=O)[nH]c1=O	–	–	?	?	-73	–
O=C1N(c2ccccc2)C[C@@H]2C[C@@H](c3cccs3)N3CCC[C@@]123	–	–	–	–	–	5.8µM
Cc1ccc(CNC(=O)C2CCC(CNS(=O)(=O)c3ccc(C)cc3)CC2)cc1 (stereo not drawn)	–	?	·	·	·	·
SMILES	KB-3-1 cytotox	KB-V1 MDR tox	hERG WT inh	SW480 rereplic	KCNH2 3.1 block	MCF10A rerep
C/C(=N/NC(=O)CNC(=O)COc1cccc(C)c1)c1ccc(Cl)cc1	–	–	–	–	–	–
COc1ccc(CCn2c(=N)c(C(=O)NCc3ccco3)cc3c(=O)n4ccccc4nc32)cc1	–	23µM	–	–	–	9.2µM
Cc1cccc(C(=O)Nc2ccc(NC(=O)c3cccc(C)c3)cc2)c1	?	–	–	·	–	·
COc1ccc(CCNC(=O)C2CCN(C(=O)c3ccc(Cl)cc3)CC2)cc1	–	–	–	–	–	–
O=C1CC2C(=O)NCCN2C(=NC(=O)c2ccc(Cl)cc2)N1 (stereo not drawn)	–	–	–	–	–	–
CCc1c(C)c2ccc(O)c(CN3CCN(c4ccc(F)cc4)CC3)c2oc1=O	?	–	·	·	·	·
Cc1cc(/C=N/n2cnnc2)c(C)n1-c1ccc(OCc2ccccc2F)cc1	?	–	–	–	–	–
COc1cc(-c2cc(C(=O)Nc3ccc(O)cc3)c3ccccc3n2)cc(OC)c1OC	–	–	–	–	–	–
COc1ccc(-c2cc(C(F)(F)F)nc(SCC(=O)N3CCOCC3)n2)cc1OC	–	–	–	–	–	?
COc1ccc2cc(-c3ccn[nH]3)ccc2c1	7.3µM	?	–	–	–	–
CSc1ccccc1NC(=O)CO/N=C(\C)c1cc2ccccc2o1	–	–	–	–	–	?
Cc1ccc(CN2CC(C(=O)N3CCN(S(=O)(=O)c4ccc(C(C)C)cc4)CC3)CC2=O)cc1 (stereo not drawn)	–	?	–	–	-79	–
N#Cc1c(-c2ccc(F)cc2)c2c([nH]c1=O)-c1ccccc1OC2	–	–	–	6.5µM	–	4.1µM
CC(=O)Nc1ccc(S(=O)(=O)NCCC(=O)OCC(=O)N2CCN(C(=O)c3ccco3)CC2)cc1	–	–	–	–	–	–
CCOc1ccc(S(=O)(=O)N(C)CCO)cc1-c1nc2c(C(C)(C)C)nn(C)c2c(=O)[nH]1	?	10.3µM	–	–	–	–
COc1ccccc1OCc1ccc(C(=O)Nc2ccncc2)o1	23µM	?	–	–	–	–
C[C@H]1c2cccc(O)c2C(=O)C2C(=O)C3(O)C(=O)C(C(N)=O)C(=O)[C@@H](N(C)C)[C@@H]3[C@@H](O)[C@@H]21 (stereo partly drawn)	–	–	–	6.3µM	–	–
O=C(COc1ccc(F)cc1)Nc1nnc(SCc2cc(=O)n3ccccc3n2)s1	–	–	·	·	·	·
COc1cc(OC)cc(C(=O)Nc2nnc3n2CCS3)c1	–	–	·	·	·	·
CC(C)(C)c1ccc(OCc2ccc(C(=O)Nc3cccnc3)o2)cc1	?	?	–	?	–	23µM
COc1cc2c(cc1OC)CN(C(=O)CCOc1ccccc1C)CC2	?	16µM	–	?	–	?
CCN1/C(=C/C(C)=C/c2sc3ccccc3[n+]2CC)Sc2ccccc21	0.73µM	21µM!	–	–	–	–
Nc1nc(COC(=O)c2ccc3c(c2)OCCO3)nc(Nc2ccccc2)n1	–	21µM	–	–	–	–
